Screens from PubChem.
TEAD-YAP inh: TEAD-YAP interaction inhibition, primary screen, TEAD-YAP interaction inhibitor project, luminescence, HEK-TIYL cells; TEAD-Gal4/YAP UAS-luciferase luminescence; inhibition, % at 9.12 µM; 1.4% of 640,000 active; in the data active means inhibition above about 32%;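 further: 0% = median of test compound wells and 100% = reference inhibitor wells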
GPR151 activ: activators of human GPR151, primary screen, cell-based, PathHunter beta-arrestin, luminescence; G-protein coupled receptor 151 (Homo sapiens), Q8TDV0; PathHunter beta-arrestin GPR151 cells; AID 1508602, 2020; 1% of 650,000 active; activation, % at 11.2 µM; in the data active means activation above about 4.9%;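 further: 0% = median of compound wells and 100% = cells with positive control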
Target sequence (Q8TDV0 whole entry, looked up): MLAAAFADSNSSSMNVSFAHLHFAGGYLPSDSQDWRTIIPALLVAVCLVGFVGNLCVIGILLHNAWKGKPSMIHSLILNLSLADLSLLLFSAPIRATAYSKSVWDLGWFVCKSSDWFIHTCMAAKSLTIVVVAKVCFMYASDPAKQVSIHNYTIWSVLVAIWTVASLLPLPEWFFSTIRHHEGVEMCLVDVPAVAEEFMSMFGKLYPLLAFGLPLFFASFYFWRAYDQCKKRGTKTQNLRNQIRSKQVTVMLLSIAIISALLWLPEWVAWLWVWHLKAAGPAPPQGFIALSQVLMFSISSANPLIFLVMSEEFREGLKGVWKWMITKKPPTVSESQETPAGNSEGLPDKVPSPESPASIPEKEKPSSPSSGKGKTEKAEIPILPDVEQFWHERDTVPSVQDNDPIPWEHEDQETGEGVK
MITF inh: MITF inhibitors, primary screen, biochemical, AlphaScreen, human; Microphthalmia-associated transcription factor (Homo sapiens), O75030; AlphaScreen MITF homodimerization, bead proximity signal; inhibition, % at 2.6 µM; 0.91% of 650,000 active; AID 1259374, 2018; in the data active means inhibition above about 50%;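 further: 0% = vehicle wells with protein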
FBW7 activator: FBW7 E3 ligase activators, primary screen, biochemical, AlphaScreen, human. F-box/WD repeat-containing protein 7 (Homo sapiens), Q969H0. AlphaScreen FBW7–phospho-cyclin E peptide binding, activator screen. normalized activity (activation), % at 26.1 µM. 0.13% of 650,000 active. AID 1259310, 2017; in the data active means normalized activity above about 1.9%;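 further: purified mutant Fbw7 with reduced substrate affinity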
* = called active by the depositor. Most compounds without a hit are left out; they make up all but 3.5% or so of the library.

SMILES | TEAD-YAP inh | GPR151 activ | MITF inh | FBW7 activator
Cc1ccc(Nc2nc(Cl)nc(Nc3ccc(C)cc3C)n2)c(C)c1 | -1.2 | -0.1 | 5.0 | 0.0
O=C(c1cc([N+](=O)[O-])cc([N+](=O)[O-])c1)n1cnc2ccccc21 | -7.2 | -0.9 | 20.8 | 1.0
CC1=C(C(=O)Nc2ccc(C)cn2)C(c2cccs2)C2=C(CC(C)(C)CC2=O)N1 (centres undefined) | 57.7* | -0.3 | -4.9 | -0.1
COc1ccc(O)c(/C=N/N=C2/NC(=O)C(C)S2)c1 (centres undefined) | 67.7* | -8.1 | -7.4 | -0.3
Cc1ccc2nc(-c3ccc(Br)c(N)c3)oc2c1 | 70.2* | -2.2 | 19.6 | 0.8
COc1ccc(C(=O)/C=C\Nc2cccc(F)c2)cc1 | 34.6* | -2.6 | 13.8 | 0.0
CC(C)n1cnc2c(NC3CC3)nc(N3CCN(c4ccccn4)CC3)nc21 | 35.3* | 2.5 | 11.8 | -0.2
CCOC(=O)c1c(-c2ccc(OC)cc2)csc1NC(=O)CSc1ncn[nH]1 | 34.5* | 2.7 | 4.0 | -0.1
CCOC(=O)c1c(NC(=O)c2ccc(OC)c(OC)c2)sc(C(=O)N2CCCCC2)c1C | 6.7 | -1.3 | 7.5 | 0.1
CC(=O)NC(c1ccco1)c1ccc2cccnc2c1O (centres undefined) | 44.3* | 0.1 | 77.3* | -1.8
O=C(Nc1ccc(F)cc1)c1cnc(N2CCN(c3ccccn3)CC2)c2ccccc12 | 0.0 | -0.1 | 16.5 | -0.1
CC(=O)c1c(C)[nH]c(C(=O)CSc2nnc(NCc3ccccc3)s2)c1C | 42.0* | -0.4 | -3.0 | -0.1
CC(NC(=O)CCSCCC(=O)NC(C)c1ccccc1)c1ccccc1 (centres undefined) | -7.0 | -1.5 | 6.0 | 0.1
Cc1ccc(NC(=O)c2cnc3sccn3c2=O)c(C)c1 | -55.4 | -0.5 | -1.8 | -0.2
CN(C)c1cccc2c1C(=O)c1ccccc1C2=O | 2.0 | 1.8 | 55.4* | -0.9
COc1cc(/C=C/C(=O)O)cc(S(=O)(=O)Nc2ccccc2C(N)=O)c1OC | -7.2 | -0.6 | -8.7 | 0.0
c1ccc(CNc2ccc3ncc(-c4ccco4)n3n2)nc1 | 52.6* | 0.4 | -11.2 | -1.1
Cc1ccc2nc(C3C(=O)c4ccccc4C3=O)ccc2c1 | 54.4* | 2.9 | 4.2 | 0.3
COc1ccccc1-c1nnc(SCC(=O)Nc2ccc(Br)cn2)o1 | 34.1* | 0.6 | 4.3 | 0.1
CCSc1nnc(CNC(=O)c2ccc(C)c(C)c2)n1-c1cccc(C)c1 | 7.2 | -0.6 | 19.8 | 0.3
CCS(=O)(=O)N1CCN=C1SCc1ccccc1F | -8.2 | 0.1 | -11.8 | -0.3
Nc1nc(C(F)(F)F)cc(=O)n1/N=C/c1ccc(OCc2ccccc2)cc1 | -2.0 | -2.2 | -0.4 | 0.1
COc1cc(CN2CCc3nnc(C(C)C)n3CC2)cc(OC)c1OC | 6.3 | 1.3 | 9.1 | -0.2
N#Cc1cc2c(nc1SCC(=O)c1ccc(Cl)cc1)CCC2 | -12.1 | 0.9 | 18.9 | 1.0
CC(C)n1cnc2c(NC3CCN(Cc4ccccc4)CC3)nc(Nc3ccncn3)nc21 | 71.4* | -2.6 | 14.7 | 0.3
SMILES | TEAD-YAP inh | GPR151 activ | MITF inh | FBW7 activator
COC(=O)C1=C(C)NC(=O)NC1c1cc(Br)c(OC)c(OC)c1 (centres undefined) | -8.3 | -2.1 | -12.8 | 0.0
CCOC(=O)C1CCN(c2cc(NCC(=O)O)c3c4c(onc24)-c2ccccc2C3=O)CC1 | 2.0 | -2.4 | 70.2* | -1.3
COc1cc(/C=C2/SC(=Nc3ccc(O)cc3)NC2=O)ccc1O | 48.7* | 1.1 | 10.4 | 0.0
NC(=O)CCC(=O)N1CCC(n2c(CC3CCCC3)nc3cccnc32)CC1 | -3.8 | -0.7 | 6.5 | 0.0
COc1ccc2nc(-c3ccc(NC(=O)c4cccc(F)c4)cc3)cn2n1 | -2.8 | -0.9 | -2.5 | 0.1
O=C(NC(c1ccccc1)c1ccccn1)c1ccc([N+](=O)[O-])cc1 (centres undefined) | 3.8 | 1.0 | 4.7 | 0.0
CSc1nc(-c2ccco2)nn1C(=O)c1cccc([N+](=O)[O-])c1 | 17.7 | -0.2 | -16.2 | -0.1
O=S(=O)(c1ccc(Cl)cc1)N1CCN(Cc2ccccc2C(F)(F)F)CC1 | -12.9 | -0.1 | -2.1 | 0.2
CCOC(=O)C(CC)/C(C)=N\NC(=O)c1ccccc1O (centres undefined) | 59.3* | 0.6 | 0.3 | -0.9
OCCCNc1cc(-c2ccccn2)nc(-c2ccccn2)n1 | 3.2 | 4.1 | 114.6* | -0.8
Cc1ccc(C)c(OCC(=O)N/N=C\c2cccn2C)c1 | 5.6 | -0.1 | 19.4 | 0.3
Cc1ccc(NC(=O)C2CC(=O)N(c3ccc(Br)cc3)C2)c(C)c1 (centres undefined) | 12.7 | -0.9 | 26.0 | 0.2
